Screens: PubChem BioAssay, several laboratories
ERa coact pot: ER-alpha (human) coactivator binding potentiation; P03372; TR-FRET ERalpha-LBD/SRC-Cy5 coactivator binding, 2 h; 100 = basal binding, no effect; coactivator binding (% of control), % at 25.6 µM; 86,000 compounds, 1.3% hits; AID 639; in the data active = activity above about 200%;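 also: binding measured in presence of low estradiol as agonist stimulus; 0% = peptide alone without receptor and 100% = receptor with peptide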
FAK inh: FAK (human) kinase inhibition. Q05397. biochemical FAK kinase activity assay. inhibition, %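 (tested at 7 µM)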. 97,000 compounds, 0.84% hits. AID 727; in the data active = inhibition above about 19%;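 also: 0% = DMSO and 100% = reference compound high control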
Smad3 FoxH1 inh: Smad3 (human) transcription factor binding inhibition | AID 630 | inhibition, % at 25 µM | 88,000 compounds, 0.29% hits | TR-FRET Smad3/Dy647-FoxH1 peptide binding, europium anti-His;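 active = compounds that reduce the energy-transfer binding signal between the protein and its labelled peptide by more than half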;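 also: 0% = Smad3 plus labelled peptide maximal FRET and 100% = peptide-only background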
Target sequence (P84022 whole entry, looked up): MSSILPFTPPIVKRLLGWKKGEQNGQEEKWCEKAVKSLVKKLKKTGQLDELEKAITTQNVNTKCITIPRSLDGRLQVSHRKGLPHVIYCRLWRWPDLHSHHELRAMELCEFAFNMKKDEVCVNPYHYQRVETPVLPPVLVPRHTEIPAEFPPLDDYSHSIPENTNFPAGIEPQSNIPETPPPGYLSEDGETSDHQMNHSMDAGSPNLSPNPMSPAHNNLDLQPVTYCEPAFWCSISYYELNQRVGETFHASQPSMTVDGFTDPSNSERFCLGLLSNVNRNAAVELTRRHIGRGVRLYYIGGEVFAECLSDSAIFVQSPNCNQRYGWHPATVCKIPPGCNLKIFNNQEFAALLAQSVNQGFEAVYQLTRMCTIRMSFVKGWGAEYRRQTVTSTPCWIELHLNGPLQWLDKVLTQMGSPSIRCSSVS
Calb biofilm kill: kills Candida albicans biofilms; AID 834; 85,000 compounds, 0.14% hits; inhibition, % at 6 µM; C. albicans biofilm + clotrimazole, Alamar Blue;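 active = inhibition above 20%; inactive = inhibition below 20%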;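 also: preformed 24 hr biofilms exposed to compound for 48 hr; 0% = biofilm without compound and 100% = blank killed by clotrimazole plus chlorhexidine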
ERa SRC1 inh: blocks coactivator binding to human estrogen receptor alpha; TR-FRET ER-alpha LBD / SRC-1 peptide, estradiol-bound; inhibition, % at 25.6 µM; 86,000 compounds, 1.7% hits; in the data active = inhibition above about 50%;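 also: 0% = receptor plus peptide control and 100% = peptide only without receptor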
ERb coact inh: ER-beta (human) coactivator binding inhibition. Q92731. inhibition, % at 25.6 µM. 86,000 compounds, 1.3% hits. TR-FRET ER-beta LBD / SRC1-Cy5 peptide binding; receptor agonist-loaded with 1 µM estradiol. AID 633;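 active = compounds whose percent inhibition of the receptor-coactivator binding signal exceeds about 50% in the single-dose screen, limit read from the data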;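 also: 0% = receptor plus peptide wells without compound and 100% = peptide-only wells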
* hit, by the source's call; i = inactive; . = no result given; [ ] = dose if it differs, or a comment. Hits are enriched below; roughly 3.3% of the tested compounds scored in any of these assays.

SMILES	ERa coact pot	FAK inh	Smad3 FoxH1 inh	Calb biofilm kill	ERa SRC1 inh	ERb coact inh
Cc1sc2ncnc(SCC(=O)c3ccc(Cl)s3)c2c1C	243*	1	-88	5	0	-3
Cc1ccc(/C=c2\sc3nc(-c4ccco4)nn3c2=O)o1	113	17	0	6	70*	64*[fluorescence artefact?]
Cc1ccc(S(=O)(=O)c2nc(-c3ccc(F)cc3)oc2SCC(=O)NCC2CCCO2)cc1 (centres undefined)	310*[fluorescence artefact?]	1	-68	1	39	15
O=c1[nH][nH]c(=S)c(=O)[nH]1	.	.	52*	.	.	.
CCC(=O)OCN1C(=O)C=CC1=O	.	.	32	.	.	.
O=C(CSc1nc2ccccc2[nH]1)N1CCCCC1	104	-1	1	-2	-4	-4
O=C(O)CCN1C(=O)/C(=C\c2ccc(-c3nc4ccccc4s3)o2)SC1=S	.	0	.	.	.	.
CCc1nc2ccccc2c(=O)n1NC(=O)c1c(O)c2ccccc2[nH]c1=O	273*	.	11	1	-36	0
O=C(N1CCOCC1)N1CCN(c2ccccc2)CC1	104	-1	-2	6	-9	-12
COc1ccc(CC(=O)N2CC(C)CC(C)C2)cc1OC (centres undefined)	93	1	-5	4	-3	84*[fluorescence artefact?]
O=C(O)c1ccncc1.O=C(O)c1ccncc1.[Cl][Pt]([Cl])([Cl])[Cl]	.	.	72*	.	.	.
CCc1ccc(Nc2nc(N)nc(CSc3nnnn3-c3ccccc3)n2)cc1	312*	4	20	3	41	41
O=C(OCc1nnc(-c2ccccc2)o1)c1ccc(S(=O)(=O)NCc2ccco2)cc1	110	5	-2	6	53*[fluorescence artefact?]	49
Cc1cc(C)c2nc(Cl)c(CN(Cc3ccco3)C(=O)Nc3ccccc3C)cc2c1	.	2	.	.	.	.
COc1ccc([C@H](O)c2ccccn2)cc1	.	.	-5	.	.	.
CCOC(=O)C1=C(C)S/C(=C\N(C)C)C1=O	34	0	-5	-2	54*	73*[fluorescence artefact?]
CCCCN1C2=C(C(=O)CCC2)C(c2ccc(Cl)c(Cl)c2)C2=C1c1ccccc1C2=O (centres undefined)	.	8	.	.	.	.
CCCNC(=O)c1ccc(-c2nc3ccccc3s2)s1	73	3	5	-2	54*	62*
O=S(=O)(NCc1csc(-c2cccnc2)n1)c1ccc(Cl)s1	40	7	-2	12	65*	54*
Cc1ccc(/C=c2\sc3nc(-c4ccccc4Br)nn3c2=O)o1	60	15	-10	6	85*[fluorescence artefact?]	66*
COc1cccc2cc(C(=O)Nc3cccnc3N3CCOCC3)c(=O)oc12	289*	1	24	4	-18	1
COc1cc2c(cc1OC)C(c1ccc(-c3cc(Cl)ccc3Cl)o1)=NCC2	253*[fluorescence artefact?]	15	1	5	47	36
CC(C)Cc1nc2oc3c(NCc4cccnc4)ncnc3c2c2c1CCC2	.	6	.	.	.	.
Cc1cc(C(=O)O)ccc1-n1c(C)ccc1C	22	1	3	-1	57*	49
Cc1ccc2c(c1)NC(=O)c1cccnc1N2	.	12	.	.	.	.
SMILES	ERa coact pot	FAK inh	Smad3 FoxH1 inh	Calb biofilm kill	ERa SRC1 inh	ERb coact inh
CSc1ccccc1-n1nnnc1SCC(=O)Nc1cc(C)ccc1C	100	1	-12	3	11	-12
CCn1ncc(Br)c1C(=O)Nc1ccc(F)cc1F	115	-3	10	4	0	3
Cc1ncc(CSc2ccccc2N)c(CO)c1O	.	.	-7	.	.	.
O=C(NCCc1ccccc1)c1ccc2nc(-c3ccco3)c(-c3ccco3)nc2c1	27	16	16	3	86*[fluorescence artefact?]	88*[fluorescence artefact?]
O=C1Nc2ccccc2C12OCCS2 (centres undefined)	96	.	0	6	-5	54*
COC(=O)c1ccccc1NC(=O)c1cc2ncc(Br)cn2n1	579*[fluorescence artefact?]	1	-73	0	27	33
O=C(Nc1cc(C(F)(F)F)ccc1N1CCOCC1)C1Cc2ccccc2CN1C(=O)c1ccco1 (centres undefined)	14	6	10	3	91*[fluorescence artefact?]	55*
O=C(Nc1cccc(F)c1)C1CCN(C(=O)c2ccccc2Cl)CC1	116	4	10	13	-8	2
COc1cc(-c2nnc(-c3ccc(N4CCOCC4)cc3)o2)cc(OC)c1OC	109	3	15	6	0	-6
O=C(CSc1ccc2nnc(-c3ccccn3)n2n1)N1CCOCC1	93	-2	1	46*	-7	2
Cc1ccc(S(=O)(=O)Cc2ccc(C(=O)NCc3ccc4c(c3)OCO4)o2)cc1	62	4	-3	3	51*	43
CC(C)(C)C(=O)[C@@H]1[C@@H]2C(=O)N(Cc3ccccc3)C(=O)[C@@H]2[C@H]2c3ccccc3C=CN12	6	4	15	10	27	19
COc1cc(-c2nnc(-c3ccc(S(=O)(=O)c4ccccc4)cc3)o2)cc(OC)c1OC	86	-11	11	5	58*	36
Cn1cnnc1SCC(=O)Nc1ccc2nc(SCc3ccccc3)sc2c1	366*[fluorescence artefact?]	1	6	-3	-36	10
CC(Sc1nc2ccccc2s1)C(=O)Nc1nnc(C(C)C)s1 (centres undefined)	88	1	-17	13	10	0
CCOC(=O)CSc1nc(N)c(C#N)c(-c2ccc(OC)cc2)c1C#N	258*[fluorescence artefact?]	-24	11	.	14	35
Cc1ccc(-c2nnn(CC(=O)N(c3ccccc3F)C(C(=O)NCC3CCCO3)c3c[nH]c4ccccc34)n2)cc1 (centres undefined)	.	5	.	.	.	.
Cc1c(NC(=O)c2cc3nc(-c4ccc(Cl)cc4)cc(C(F)(F)F)n3n2)c(=O)n(-c2ccccc2)n1C	96	-3	-8	8	12	26
CN(CC1CCCO1)S(=O)(=O)c1ccc(C(=O)Nc2nc(-c3ccccn3)cs2)cc1 (centres undefined)	107	-4	5	3	-7	-5
CCOc1ccc2nc(NC3=NC(C)(C)C=C(C)N3)nc(C)c2c1	.	1	.	.	.	.
O=C(CSc1ccc(Cl)cc1)NCC1CCCO1 (centres undefined)	96	0	2	65*	-1	-2
N/N=C1/CC(=O)NC(=O)N1	.	.	-10	.	.	.
COC(=O)c1ccc(NC(=O)CN2C(=O)CSC2=O)cc1	319*[fluorescence artefact?]	-5	-7	5	1	8
CC(=O)OC1=C(C#N)Cn2ccc3cccc1c32	63	4	9	3	61*[fluorescence artefact?]	46
CCOC(=O)c1cc(OC(=O)c2ccccc2OC)n(-c2ccccc2)n1	31	-2	14	7	74*[fluorescence artefact?]	20
